HT1080NT lethal: kills 2HG-producing HT-1080-NT fibrosarcoma cells. HT-1080-NT fibrosarcoma viability, CellTiter-Glo ATP luminescence, 48 h. Potency, µM (titrated, usually from 46.1 µM), for inactives: top-dose activity, negative = less viability, usual class: cytotoxic. 360,000 tested, 1.6% active. AID 686970;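 also: NT is the 2HG producing partner of a matched IDH1 knockdown line; 0% = DMSO-treated cells and -100% = media-only wells without cells; nearly all actives have a fitted effect of over 55% in size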
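HT-1080-NT fibrosarcoma cells (2HG-overproducing), 750 cells/well in RPMI with 5% FBS, dosed after 2 h and incubated 48 h at 37C. CellTiter-Glo luminescence normalized to DMSO and no-cell wells; concentration-response curves fitted and classed.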
DT40 TDP1 CPT: growth inhibition of DT40 Tdp1-/-;hTDP1 cells with camptothecin (screen for TDP1 inhibitors). chicken DT40 Tdp1-/-;hTDP1 cells + 20 nM CPT, ATP luminescence, 48 h. 420,000 tested, 12% active. Potency, µM (highest dose often 46.2 µM), without a hit: at the top dose activity change, negative = growth inhibition, usual class: inhibitors; also: % is scaled to controls: 0 for no effect and ±100 for the full control effect; nearly all actives have a fitted effect of over 55% in size
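Cell growth measured by CellTiter-Glo luminescence after a minimum 48 h, 37 C compound exposure with 20 nM CPT in Tdp1-knockout DT40 cells stably expressing hTDP1, seeded 400/well; qHTS titration format.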
HepG2 viability: HepG2 cytotoxicity, counter-screen for TGF-b inhibitors | 410,000 tested, 0.76% active | HepG2 CAGA-GFP viability, ATP luminescence, 18 h | Potency, µM (titrated, usually from 46.1 µM), for inactives: at the top dose activity change, negative = cytotoxicity, actives largely listed as cytotoxic | AID 588856
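CellTiter-Glo luminescence gave cytotoxicity after 18 hours at 37 degrees C. The cells were HepG2 CAGA-GFP in 1% FBS DMEM, stimulated with 500 pg/mL TGF-beta after compound addition. %Activity was normalised to no-cell wells (complete cell-killing) and DMSO (no toxicity), and curves were fitted and classified.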
HT1080 IDH1KD tx: kills HT-1080 cells with IDH1 knockdown; HT-1080 IDH1 knockdown viability, ATP luminescence, 48 h; Potency, µM (series often up to 46.1 µM), inactives show at the top dose activity, negative = toxicity, actives largely listed as cytotoxic; 360,000 tested, 2% active; AID 686971;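 also: 0% = DMSO wells and -100% = cell-free medium wells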
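Assay cells: HT-1080 with IDH1 knockdown, 750 per well, RPMI/5% FBS. Exposure: 48 h at 37 °C following 2 h pre-incubation. Read: CellTiter-Glo luminescence; fitted concentration-response, curve class assigned.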
TDP1 cell noCPT: qHTS for Inhibitors of human tyrosyl-DNA phosphodiesterase 1 (TDP1): qHTS in cells in absence of CPT | DT40 Tdp1-/- hTDP1 cells, no CPT, ATP luminescence, 48 h | Potency, µM (titrated, usually from 46.2 µM), for the others: top-dose activity change, negative = growth inhibition, most hits filed as inhibitors | 420,000 tested, 15% active | AID 686978, 2013; also: % is scaled to controls: 0 for no effect and ±100 for the full control effect; nearly all actives have a fitted effect of over 55% in size
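Cells were dispensed at 400 per well, compounds added by pin tool, plates incubated ≥48 hr at 37 °C, then CellTiter-Glo added for 30 min at room temperature before luminescence reading. Line: DT40 Tdp1-/- complemented with hTDP1; camptothecin omitted.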
TGFb SMAD3 inh: TGF-b pathway inhibition | AID 588855 | HepG2 CAGA-GFP TGF-b/SMAD3 reporter, GFP fluorescence, 18 h; TGF-beta stimulated, 500 pg/mL final | Potency, µM (highest dose often 46.1 µM), for the others: at the highest dose activity, negative = inhibition, actives largely listed as inhibitors | 410,000 tested, 1.2% active; also: % is scaled to controls: 0 for no effect and ±100 for the full control effect; nearly all actives have a fitted effect of over 65% in size
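Inhibition of TGF-beta-driven CAGA-GFP reporter expression in HEPG2 cells is measured by cellular GFP fluorescence after 18 h stimulation with 500 pg/mL recombinant TGF-beta in 1% FBS medium at 37 degrees C.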
The depositor's hits bear a star; ? = inconclusive; . = not tested or not shown; ! = not active in a repeat; [ ] = dose if it differs, or a comment. A selection: hits, their analogues and other compounds. The true share with any hit is near 17%. Calls follow the shape of the dose curve; as a rule, active = well fitted curve in the direction sought with a large enough effect; inconclusive = small, poorly fitted or top-dose-only effect, or another doubt; inactive = no such curve, though single readings can be large; an effect the other way counts as inactive or inconclusive. Potency is read from the fitted curve at half-maximal effect.

SMILES | HT1080NT lethal | DT40 TDP1 CPT | HepG2 viability | HT1080 IDH1KD tx | TDP1 cell noCPT | TGFb SMAD3 inh
C/C(=N\NC(=O)C1CCCN(S(=O)(=O)c2ccccc2)C1)c1ccncc1 (centres undefined) | -2% | -9% | 9% | -6% | -16% | 14%
CCCCCC(=O)N1C[C@H](n2cc(C3CC3)nn2)[C@@H](O)C[C@@H]1c1ccc(OC)cc1 | -10% | 5% | 0% | -6% | -10% | -3%
O=C(c1ccco1)N1N=C(c2ccccc2O)CC1c1cccs1 (centres undefined) | 1% | -27% | 1% | 2% | ? | -13%
O=C(NC(=S)NNC(=O)c1ccccc1O)c1cccnc1 | -1% | ? | 1% | -21% | 21µM* | 0%
Cc1cc(C)cc(C(=O)N(Cc2ccco2)c2c(N)n(Cc3ccccc3)c(=O)[nH]c2=O)c1 | 5% | 1% | -6% | 18% | 3% | -13%
CC1(C)Cc2c(cnn2-c2ccccc2)C(NC(=O)CCCn2cncn2)C1 (centres undefined) | -8% | ? | 11% | -15% | -1% | -7%
C[C@@H]1CN([C@@H](C)CO)C(=O)CCCn2cc(nn2)CO[C@H]1CN(C)S(=O)(=O)c1ccc(Cl)cc1 | 12% | -9% | -6% | -7% | -25% | -16%
CC1CCN(S(=O)(=O)c2ccc3c(c2)N(CC(=O)NCc2ccccc2Cl)C(=O)CS3)CC1 | . | ? | -5% | . | ? | -23%
CC(NC(=O)CCn1c(=O)c2cccn2c2ccc(F)cc21)c1ccccc1 (centres undefined) | . | -5% | -6% | . | -14% | 0%
COc1ccc(C)cc1NC(=O)c1c2c(nc3ccccc13)C(=O)N(C1CCCCC1)C2 | . | 16µM* | 0% | . | 3.7µM* | 19%
COC(=O)C(NC(=O)c1ccc(F)cc1)(Nc1ncc(S(=O)(=O)c2ccc([N+](=O)[O-])cc2)s1)C(F)(F)F (centres undefined) | ? | 16µM* | -28% | ? | 13µM* | ?
CC(C)Oc1cccc(C(=O)C2CCCN(Cc3cccn3-c3cccnc3)C2)c1 (centres undefined) | -14% | ? | -33% | -13% | 13µM* | ?
Cc1ccc2c(c1)c(N=O)c(O)n2Cc1ccc(Cl)cc1 | -13% | -21% | -53% | 2% | -16% | -19%
Cc1c2cnn(-c3ccccc3)c(=O)c2c(C)n1CC(=O)NCCc1ccc(Cl)cc1 | . | -18% | -14% | . | -4% | -21%
O=C1ON=C(c2ccccc2)/C1=C/c1ccc(O)cc1 | 10% | 23µM* | -4% | 10% | ? | 6%
O=C(Nc1ccc2c(c1)Cc1cc([N+](=O)[O-])ccc1-2)C(F)(F)F | -1% | ? | -5% | -7% | 6.5µM* | -1%
CC(C)N(C)c1ncnc2c1ncn2[C@H]1CN(Cc2ccc(F)cc2)C[C@@H](CO)O1 | 4% | ? | -7% | -2% | ? | 15%
CCCCC1CN2CCc3c([nH]c4ccccc34)C2(C)C1 (centres undefined) | ? | ? | -30% | ? | 18µM* | 0%
CCc1ccc(NC(=O)Cn2c(SCc3ccc(C)cc3)nc3ccncc32)cc1 | . | ? | -29% | . | ? | ?
CCOC(=O)c1c(NC(=O)c2cc(=O)c3c(C)cc(C)cc3o2)sc(C)c1C | . | 13% | -50% | . | -10% | -13%
Cc1ccc(-n2ncc3c(NNC(=O)Cc4ccccc4)ncnc32)cc1 | -8% | -14% | -4% | -9% | ? | -12%
COc1cc(C)c(C)cc1S(=O)(=O)Nc1cccc(-c2ccc(N3CCOCC3)nn2)c1 | . | ? | -16% | . | 16µM* | ?
CCOC(=O)C1=C(C)NC(C)=C(C(=O)OC)[C@H]1c1cccc([N+](=O)[O-])c1 | . | 27µM* | -40% | . | 24µM* | ?
CN(C)CCNC(=O)c1cccc(-c2cnc3c(NC=O)cc(/C=C/c4ccccc4)cn23)c1 | ? | 3.7µM* | -78% | ? | 5.2µM* | ?
Cc1ccc(-n2c(-c3ccco3)nc3c(cnn3-c3ccc(C)cc3)c2=O)cc1 | 7% | ? | -5% | 7% | 4.1µM* | -18%
SMILES | HT1080NT lethal | DT40 TDP1 CPT | HepG2 viability | HT1080 IDH1KD tx | TDP1 cell noCPT | TGFb SMAD3 inh
CC1CC=C(O)C12OCC(C)(C)CO2 (centres undefined) | -9% | 4% | -12% | 0% | 3% | -10%
COc1cccc(-c2cc(C(=O)O)[nH]n2)c1 | 17% | 9% | 10% | 21% | -4% | 0%
CNc1oc(-c2ccc(COc3ccc(C)cc3)o2)nc1C#N | . | -13% | -1% | . | -22% | -8%
COc1ccc(C(=O)Cn2c(Br)nc3c2c(=O)n(C)c(=O)n3C)cc1 | -17%[9.24 µM] | 13µM* | -4% | -22% | 23µM* | -15%
NS(=O)(=O)c1ccc(Nc2nc(-c3ccc(F)cc3)cs2)cc1 | ? | 18µM* | 14% | 15µM* | 21µM* | ?
CCOC(=O)c1ccc(-n2c(C)nc3c(cnn3-c3ccc(Cl)cc3)c2=O)cc1 | 17% | 8.2µM*! | 3% | 13% | 5.8µM*! | ?
CC1CCN(C(=O)Cn2cc(C(=O)C3CC3)c3ccccc32)CC1 | 0% | -8% | -2% | -4% | -10% | 7%
CN(C)S(=O)(=O)c1cccc(NC(=O)CSc2nc3c(cc2C#N)C(=O)CC(C)(C)C3)c1 | ? | 9.2µM* | -20% | ? | 7.3µM* | ?
Cc1ccc(/C=C2\SC(=S)N(CCC(=O)NNC(=O)c3cccnc3)C2=O)cc1 | 2% | 16µM* | -2% | 1% | 9.2µM* | 23%
CCc1nc(N=Nc2c(O)[nH]c3ccccc23)c2c3c(sc2n1)CCC3 | 20% | 13µM* | 0% | 21% | 16µM* | 13%
CCOC(=O)N1CCN(CCC(=O)Nc2cccc(F)c2)CC1 | . | -11% | -23% | . | 3% | 0%
CC1=C(C#N)C(C(F)(F)F)(C(F)(F)F)N=C(c2ccco2)N1 | 8% | ? | -30% | 0% | 16µM* | -4%
CCCCNc1c(-c2ccc(SC(C)CC)cc2)nc2ccccn12 (centres undefined) | ? | 13µM* | -98% | ? | 16µM* | ?
CC(C)c1ccc(NC(=O)c2cccnc2)cc1 | -25% | -28% | -29% | 0%[9.24 µM] | -17% | 6%

Bioassay records: PubChem BioAssay, National Center for Advancing Translational Sciences (NCATS)
